# Measured values from the supplement of paper PMC8728848.
# This is one part of a sample in which the strongest signals are shown more often than they occur.
# Columns and labels:
# Assay in all cases: glycan array binding signal (z-score within array); higher = stronger binding
# Details in all cases: glycan notation: IUPAC condensed, linker removed
# [1] = molecular target: Fuc(a1-2)Gal(b1-3)GlcNAc6S
# Procedure, shortened: (§1)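 Columns mapping to the same glycan were averaged after glycan names were converted to IUPAC-condensed notation. The data come from 3228 arrays in the Consortium for Functional Glycomics database, limited to those with an available protein sequence. Binding is reported as a within-array Z-score averaged across arrays of one protein sequence and across linkers.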
# [2] = molecular target: Fuc(a1-2)Gal(b1-3)[Fuc(a1-4)]GlcNAc(b1-3)[Fuc(a1-3)[Gal(b1-4)]GlcNAc(b1-6)]Gal(b1-4)Glc
# Procedure, shortened: as §1
# [3] = molecular target: Fuc(a1-2)Gal(b1-4)GlcNAc(b1-6)GalNAc
# Procedure, shortened: as §1
# [4] = molecular target: Fuc(a1-2)Gal(b1-4)[Fuc(a1-3)]GlcNAc
# Procedure, shortened: as §1
# [5] = molecular target: Fuc(a1-2)[Gal(a1-3)]Gal(b1-3)GlcNAc
# Procedure, shortened: as §1
# [6] = molecular target: Fuc(a1-2)[Gal(a1-3)]Gal(b1-3)GlcNAc(b1-3)GalNAc
# Procedure, shortened: as §1
# [7] = molecular target: Fuc(a1-2)[Gal(a1-3)]Gal(b1-4)GlcNAc
# Procedure, shortened: as §1
# [8] = molecular target: Fuc(a1-2)[GalNAc(a1-3)]Gal(b1-4)GlcNAc(b1-2)Man
# Procedure, shortened: as §1
# [9] = molecular target: Fuc(a1-2)[GalNAc(a1-3)]Gal(b1-4)GlcNAc(b1-3)GalNAc
# Procedure, shortened: as §1
# [10] = molecular target: Fuc(a1-2)[GalNAc(a1-3)]Gal(b1-4)GlcNAc(b1-6)GalNAc
# Procedure, shortened: as §1
# [11] = molecular target: Fuc(a1-2)[GalNAc(b1-3)]Gal
# Procedure, shortened: as §1
# [12] = molecular target: Fuc(a1-3)[Gal(b1-4)]GlcNAc(b1-2)Man
# Procedure, shortened: as §1
# [13] = molecular target: Gal(a1-3)Gal(b1-3)GlcNAc
# Procedure, shortened: as §1
# [14] = molecular target: Gal(a1-3)Gal(b1-3)GlcNAc(b1-2)Man(a1-3)[Gal(a1-3)Gal(b1-3)GlcNAc(b1-2)Man(a1-6)]Man(b1-4)GlcNAc(b1-4)GlcNAc
# Procedure, shortened: as §1
# [15] = molecular target: Gal(a1-3)Gal(b1-4)GlcNAc(b1-6)GalNAc
# Procedure, shortened: as §1
# [16] = molecular target: Gal(b1-3)GlcNAc(a1-6)Gal(b1-4)GlcNAc
# Procedure, shortened: as §1
# [17] = molecular target: Gal(b1-3)GlcNAc(b1-3)Gal(b1-4)Glc
# Procedure, shortened: as §1
# [18] = molecular target: Gal(b1-3)GlcNAc(b1-6)GalNAc
# Procedure, shortened: as §1
# [19] = molecular target: Gal(b1-3)[Fuc(a1-4)]GlcNAc(b1-3)Gal(b1-3)[Fuc(a1-4)]GlcNAc
# Procedure, shortened: as §1
# [20] = molecular target: Gal(b1-3)[Neu5Ac(a2-6)]GlcNAc(b1-4)Gal(b1-4)Glc
# Procedure, shortened: as §1
# [21] = molecular target: Gal(b1-4)GalNAc(b1-3)[Fuc(a1-2)]Gal(b1-4)GlcNAc
# Procedure, shortened: as §1
# [22] = molecular target: Gal(b1-4)GlcNAc(b1-2)[Gal(b1-4)GlcNAc(b1-6)]Man(a1-6)[GlcNAc(b1-4)][Gal(b1-4)GlcNAc(b1-2)[Gal(b1-4)GlcNAc(b1-4)]Man(a1-3)]Man(b1-4)GlcNAc(b1-4)[Fuc(a1-6)]GlcNAc
# Procedure, shortened: as §1
# [23] = molecular target: Gal(b1-4)GlcNAc(b1-3)Gal(b1-4)GlcNAc(b1-2)Man(a1-3)[Gal(b1-4)GlcNAc(b1-3)Gal(b1-4)GlcNAc(b1-2)Man(a1-6)]Man(b1-4)GlcNAc(b1-4)GlcNAc
# Procedure, shortened: as §1
# [24] = molecular target: Gal3S(b1-4)Glc
# Procedure, shortened: as §1
# [25] = molecular target: Gal3S(b1-4)[Fuc(a1-3)]GlcNAc6S
# Procedure, shortened: as §1
# [26] = molecular target: Gal6S(b1-4)GlcNAc6S
# Procedure, shortened: as §1
# [27] = molecular target: GalNAc(a1-3)Gal
# Procedure, shortened: as §1
# [28] = molecular target: GalNAc(b1-3)Gal
# Procedure, shortened: as §1
# [29] = molecular target: GalNAc(b1-3)Gal(a1-4)Gal(b1-4)GlcNAc
# Procedure, shortened: as §1
# [30] = molecular target: GalNAc(b1-3)Gal(a1-4)Gal(b1-4)GlcNAc(b1-3)Gal(b1-4)Glc
# Procedure, shortened: as §1
# [31] = molecular target: GalNAc(b1-3)Gal(a1-6)Gal(b1-4)Glc
# Procedure, shortened: as §1
# [32] = molecular target: GalNAc3S(b1-4)GlcNAc
# Procedure, shortened: as §1
# [33] = molecular target: GlcNAc(a1-4)Gal(b1-3)GlcNAc
# Procedure, shortened: as §1
# [34] = molecular target: GlcNAc(a1-4)Gal(b1-4)GlcNAc(b1-3)Gal(b1-4)GlcNAc
# Procedure, shortened: as §1
# [35] = molecular target: GlcNAc(b1-2)Man(a1-3)[GlcNAc(b1-2)Man(a1-6)]Man(b1-4)GlcNAc(b1-4)GlcNAc
# Procedure, shortened: as §1
# [36] = molecular target: GlcNAc(b1-3)Gal
# Procedure, shortened: as §1
# [37] = molecular target: GlcNAc(b1-6)GalNAc
# Procedure, shortened: as §1
# [38] = molecular target: Man(a1-2)Man(a1-3)[Man(a1-2)Man(a1-6)]Man(a1-6)[Man(a1-2)Man(a1-2)Man(a1-3)]Man
# Procedure, shortened: as §1
# [39] = molecular target: Man(a1-3)[Man(a1-6)]Man(a1-6)[Man(a1-3)]Man(b1-4)GlcNAc(b1-4)GlcNAc
# Procedure, shortened: as §1
# [40] = molecular target: Neu5Ac(a2-3)Gal(b1-3)GalNAc(b1-3)Gal(a1-4)Gal(b1-4)Glc
# Procedure, shortened: as §1
# [41] = molecular target: Neu5Ac(a2-3)Gal(b1-3)[Fuc(a1-4)]GlcNAc(b1-3)Gal(b1-3)[Fuc(a1-4)]GlcNAc
# Procedure, shortened: as §1
# [42] = molecular target: Neu5Ac(a2-3)Gal(b1-4)Glc
# Procedure, shortened: as §1
# [43] = molecular target: Neu5Ac(a2-3)Gal(b1-4)GlcNAc(b1-2)Man(a1-3)[Neu5Ac(a2-3)Gal(b1-4)GlcNAc(b1-2)Man(a1-6)]Man(b1-4)GlcNAc(b1-4)[Fuc(a1-6)]GlcNAc
# Procedure, shortened: as §1
# [44] = molecular target: Neu5Ac(a2-3)Gal(b1-4)GlcNAc(b1-3)Gal
# Procedure, shortened: as §1
# [45] = molecular target: Neu5Ac(a2-3)Gal(b1-4)GlcNAc(b1-3)Gal(b1-4)GlcNAc
# Procedure, shortened: as §1
# [46] = molecular target: Neu5Ac(a2-3)Gal(b1-4)[Fuc(a1-3)]GlcNAc(b1-6)[Neu5Ac(a2-3)Gal(b1-3)]GalNAc
# Procedure, shortened: as §1
# [47] = molecular target: Neu5Ac(a2-6)Gal(b1-4)GlcNAc(b1-2)[Neu5Ac(a2-6)Gal(b1-4)GlcNAc(b1-4)]Man(a1-3)[GlcNAc(b1-4)][Neu5Ac(a2-6)Gal(b1-4)GlcNAc(b1-4)Man(a1-6)]Man(b1-4)GlcNAc(b1-4)GlcNAc
# Procedure, shortened: as §1
# [48] = molecular target: Neu5Ac(a2-8)Neu5Ac(a2-8)Neu5Ac(a2-3)[GalNAc(b1-4)]Gal(b1-4)Glc
# Procedure, shortened: as §1
# [49] = molecular target: Neu5Ac(b2-6)GalNAc
# Procedure, shortened: as §1
binder,measurement,setting,value
Cohesin-mDCIR (Macaca mulatta) (protein) GLDDLDAVRIKVDTVNAKPGDTVRIPVRFSGIPSKGIANCDFVYSYDPNVLEIIEIEPGDIIVDPNPDKSFDTAVYPDRKIIVFLFAEDSGTGAYAITKDGVFATIVAKVKEGAPNGLSVIKFVEVGGFANNDLVEQKTQFFDGGVNVGDTTEPATPTTPVTTPTTTDDLDAASFQKYSQLLEKMTTKDLVHTTLECVKKNMTTEETAWSCCPKNWKPFSSNCYFISTESASWQKSEKDCARMEAHLLVINTREEQDFIFQNLQEESAYFVGLSDPEGQRHWQWVDRTPYNESSTFWHPHEPSDPDERCVVLNFRKTPKRWGWNDVHCIVHQRSVCEMMKIHLHHHHHH,glycan array binding signal (z-score),[1],-0.407
same,glycan array binding signal (z-score),[2],-0.151
same,glycan array binding signal (z-score),[3],0.7
same,glycan array binding signal (z-score),[4],0.229
same,glycan array binding signal (z-score),[5],3.96
same,glycan array binding signal (z-score),[6],-0.241
same,glycan array binding signal (z-score),[7],-0.349
same,glycan array binding signal (z-score),[8],-0.101
same,glycan array binding signal (z-score),[9],-0.338
same,glycan array binding signal (z-score),[10],5.37
same,glycan array binding signal (z-score),[11],3.27
same,glycan array binding signal (z-score),[12],-0.274
same,glycan array binding signal (z-score),[13],8.73
same,glycan array binding signal (z-score),[14],-0.246
same,glycan array binding signal (z-score),[15],6.42
same,glycan array binding signal (z-score),[16],-0.186
same,glycan array binding signal (z-score),[17],-0.363
same,glycan array binding signal (z-score),[18],3.16
same,glycan array binding signal (z-score),[19],4.89
same,glycan array binding signal (z-score),[20],-0.388
same,glycan array binding signal (z-score),[21],-0.103
same,glycan array binding signal (z-score),[22],-0.425
same,glycan array binding signal (z-score),[23],4.39
same,glycan array binding signal (z-score),[24],5.11
same,glycan array binding signal (z-score),[25],1.55
same,glycan array binding signal (z-score),[26],0.096
same,glycan array binding signal (z-score),[27],0.417
same,glycan array binding signal (z-score),[28],2.45
same,glycan array binding signal (z-score),[29],1.26
same,glycan array binding signal (z-score),[30],0.862
same,glycan array binding signal (z-score),[31],2.77
same,glycan array binding signal (z-score),[32],-0.436
same,glycan array binding signal (z-score),[33],-0.401
same,glycan array binding signal (z-score),[34],-0.366
same,glycan array binding signal (z-score),[35],-0.313
same,glycan array binding signal (z-score),[36],-0.352
same,glycan array binding signal (z-score),[37],1.02
same,glycan array binding signal (z-score),[38],-0.438
same,glycan array binding signal (z-score),[39],-0.439
same,glycan array binding signal (z-score),[40],-0.388
same,glycan array binding signal (z-score),[41],-0.418
same,glycan array binding signal (z-score),[42],-0.444
same,glycan array binding signal (z-score),[43],-0.364
same,glycan array binding signal (z-score),[44],-0.377
same,glycan array binding signal (z-score),[45],-0.175
same,glycan array binding signal (z-score),[46],-0.363
same,glycan array binding signal (z-score),[47],-0.257
same,glycan array binding signal (z-score),[48],0.263
same,glycan array binding signal (z-score),[49],-0.406
